# Measured values published in PubChem BioAssay AID686979 (National Center for Advancing Translational Sciences (NCATS), 2013).
# Among all 420,000 compounds or so, about 50,000 (12%) were called active. A call without a number means that no potency is given here. Inconclusive results (about 26%) are left out. The call rests on the fitted dose curve; in most records, active means well fitted inhibition curve with a large enough effect; inconclusive means small, poorly fitted or top-dose-only effect; inactive means flat fitted curve, though single readings scatter. The full list was thinned out, with actives kept by preference.
# Experiment: qHTS for Inhibitors of human tyrosyl-DNA phosphodiesterase 1 (TDP1): qHTS in cells in presence of CPT; further: nearly all actives have a fitted effect of over 55% in size
# Conditions: chicken DT40 Tdp1-/-;hTDP1 cells + 20 nM CPT, ATP luminescence, 48 h; series mostly up to 46.2 µM
# In short: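 Chicken DT40 Tdp1-/- cells complemented with human TDP1, 400 cells/well, exposed to compounds plus 20 nM camptothecin for at least 48 h at 37 C; viability read as ATP content by CellTiter-Glo luminescence.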
# Potency means the concentration at half of the fitted maximal effect.
row,Compound,Potency
1,CC(=O)c1sc(N/N=C\c2ccc(C)cc2)nc1C,inactive
2,Cc1ccc2c(c1)C(c1ccccc1)N(C(=O)c1ccc(F)cc1)CC(=O)N2 (stereo not given),inactive
3,Cc1ccc(N(Cc2cc(=O)[nH]c3ccccc23)C(=O)CCl)cc1,2.91 µM (active)
4,Cc1cc(NC(=O)CSc2ncc(C(=O)Nc3ccc(Cl)cc3)c(=O)n2C)no1,inactive
5,CCn1c(=O)cc(O)c2ccccc21,inactive
6,CCn1cc(CN2CCC(C(=O)Nc3cccc(-c4cccc(Cl)c4)c3)CC2)cn1,16.4 µM (active)
7,Cc1cccc(NS(=O)(=O)c2ccc(C)c(C(=O)NCc3cccnc3)c2)c1,inactive
8,Cc1cc(C)nc(-n2nc(C)cc2NC(=O)c2ccc(F)cc2F)n1,4.11 µM (active)
9,CCc1nc2sc3c(Cl)ncnc3c2c2c1CCCC2,inactive
10,Cc1ccc2c(c1)N(CCCC(=O)NCc1cccnc1)C(=O)CO2,inactive
11,CN(Cc1cc2cc(F)ccc2[nH]1)Cc1nc(-c2cnccn2)no1,inactive
12,CN(C)c1ccc(/C=c2\[nH]c(=O)/c(=C/c3ccc(N(C)C)cc3)[nH]c2=O)cc1,inactive
13,COc1ccc(O)c(C(=O)c2cnc3c(c2)c(-c2ccc(F)cc2)c(C#N)c(=O)n3C)c1,inactive
14,CC1(C)CCCC2=C1CC1C(=O)N(c3ccccc3)C(=O)C1C2 (stereo not given),inactive
15,COc1ccc(CNC(=O)C(NS(=O)(=O)c2cccc3nsnc23)C(C)C)cc1 (stereo not given),inactive
16,C[C@H](C(=O)CC(=O)OC(C)(C)C)[C@H](O)c1ccc(C(F)(F)F)cc1,inactive
17,CCOc1ccc(CN2CCNC(=O)C2CC(=O)NCCCC2CCCC2)cc1 (stereo not given),16.4 µM (active)
18,Cc1nnc(SCC2=C(C(=O)O)N3C(=O)C(NC(=O)Cn4nc(C)c(Cl)c4C)C3SC2)s1 (stereo not given),inactive
19,CCOc1cc(CN2CCCC(CO)(Cc3ccc(F)cc3F)C2)ccc1OC (stereo not given),inactive
20,CCS(=O)(=O)c1ccc(C(=O)NC)c(Cl)c1Cl,inactive
21,O=C(Oc1c(-c2ccco2)oc2ccccc2c1=O)c1cccnc1,16.4 µM (active)
22,COc1ccc(NC(=O)N(C)C[C@@H]2OCc3cn(nn3)CCCC(=O)N([C@H](C)CO)C[C@H]2C)c(OC)c1,inactive

row,Compound,Potency
1,CC(=O)N1CCCc2cc(S(=O)(=O)N3CCCC(C(=O)NCc4ccc(Cl)cc4)C3)ccc21 (stereo not given),18.4 µM (active)
2,CCCNC(=O)c1ccc(Cn2c(SCC(N)=O)nc3ccccc3c2=O)cc1,inactive
3,O=c1c([N+](=O)[O-])cccn1Cc1ccc(F)cc1Cl,11.6 µM (active)
4,Nc1cccc(OCCCCCOc2cccc(N)c2)c1,inactive
5,CCCC(=O)Nc1nc2ccc(NC(=O)c3cccnc3)cc2s1,9.2 µM (active)
6,Cc1ccc([C@@H]2CC(=O)[C@@H]3CN(S(=O)(=O)c4ccc(C)cc4)[C@H](c4ccccc4F)C[C@@H]3N2S(=O)(=O)c2ccc(Cl)cc2)cc1,inactive
7,S=c1ccc2ccccc2[nH]1,13 µM (active)
8,Cc1cc(OCc2cc(C(=O)NCc3cc(C(C)C)no3)no2)cc(C)c1Cl,inactive
9,O=C(O)c1cnn2c(C(F)(F)F)cc(-c3ccccc3)nc12,inactive
10,CC1(C(=O)NS(=O)(=O)c2cccc(F)c2)CCN1C(=O)c1cccc2ccccc12 (stereo not given),inactive
11,Cc1ccc(C(=O)NC(=S)NCc2cccnc2)cc1,inactive
12,COc1cccc(C(=O)Nc2cc3c(cc2Br)OCCCO3)c1,inactive
13,CC(=O)c1ccc(NC(=O)C(C)N(C)CC(=O)Nc2ccccc2Cl)cc1 (stereo not given),inactive
14,Cc1ccsc1/C=N/n1c(=S)[nH]nc(C)c1=O,16.4 µM (active)
15,Fc1ccccc1/C=N/n1c(-c2cccnc2)n[nH]c1=S,inactive
16,COc1ccccc1CNS(=O)(=O)c1c(C)[nH]c(C)c1C(=O)N1CCCCC1,inactive
17,O=C1CC(c2ccccc2)C(=O)N1c1cccc(O)c1 (stereo not given),inactive
18,O=C(N/N=C/c1cccc(OC(=O)c2ccc([N+](=O)[O-])cc2)c1)c1cccnc1,inactive
19,CCOC(=O)c1c(S(=O)(=O)N2CCCC(C(=O)NCc3ccc(F)cc3)C2)c(C)n(CC)c1C (stereo not given),inactive
20,C=CC[C@H](CC(=O)NCCO)C(=O)N[C@@H](COC(=O)[C@@H](CC=C)Cc1ccc(F)cc1)Cc1c[nH]c2ccccc12,29.1 µM (active)
21,Cc1nc2ccc(S(=O)(=O)NC(C(=O)NCc3ccccc3Cl)C(C)C)cc2s1 (stereo not given),inactive
22,O=C(NC(Cc1ccc(O)cc1)C(=O)O)/C(=C/c1ccccc1)NC(=O)c1ccccc1 (stereo not given),inactive

row,Compound,Potency
1,O=C(COC(=O)Cn1[nH]c(=O)c2ccccc2c1=O)Nc1c(Cl)cccc1C(F)(F)F,inactive
2,COc1ccccc1C(=O)OCc1cc(=O)n2nc(-c3cccs3)sc2n1,inactive
3,CN(Cc1ccco1)c1cc(-c2ccccc2C(F)(F)F)ncn1,inactive
4,Cc1nnnn1/C(=C\c1ccccc1)C(=O)OCC(=O)N1CC2(C)CC1CC(C)(C)C2 (stereo not given),13 µM (active)
5,COc1ccc(F)cc1S(=O)(=O)NCC(c1ccc2c(c1)OCO2)N1CCN(C)CC1 (stereo not given),inactive
6,CC(=O)Nc1nonc1-c1nc2ccccc2n1Cc1ccccn1,inactive
7,Cc1cc(C)cc(NC(=O)N(C)Cc2ccccc2)c1,inactive
8,O=C(Nc1cccc(Cl)c1)c1csnn1,inactive
9,Cc1nn(C)c(C)c1S(=O)(=O)N1CCC(CO)(Cc2ccc(Cl)cc2)CC1,inactive
10,COc1ccc(-n2nc(C(=O)NCC(=O)N3CCCCCC3)c3ccccc3c2=O)cc1Cl,18.4 µM (active)
11,COc1cc(/C(=C/c2ccccc2)c2ccccc2)c2c(c1)oc1ccccc12,inactive
12,COc1ccc(-c2c(C)nn3c(N4CCC(C(=O)N5CCCCC5)CC4)cc(C)nc23)cc1OC,inactive
13,C=CCNC(=O)c1ccc(C)c(Br)c1,inactive
14,COc1ccc(N(CC(=O)NCC2CCCO2)C(=O)CCC(=O)Nc2nccs2)c(OC)c1 (stereo not given),inactive
15,CC(C)(C)OC(=O)NCCCCCC(=O)N/N=C/c1coc2ccccc2c1=O,inactive
16,Cn1c(=O)cc(SCC(=O)N2CCCC2)c2cc(Cl)ccc21,inactive
17,CCCCSCCCNC(=O)C1CCC(CNS(=O)(=O)c2ccc(NC(C)=O)cc2)CC1 (stereo not given),inactive
18,Nc1ccn(CC(=O)N2CCN(c3ccccn3)CC2)c(=O)n1,inactive
19,CN(Cc1cccnc1)C(=O)c1cc(COc2ccc3ncccc3c2)on1,4.61 µM (active)
20,COc1cc(S(=O)(=O)N2CCN(C(=O)C3CC3)CC2)ccc1NC(C)=O,inactive
21,O=C1NCC(c2ccccc2)(c2ccccc2)C(=O)N1,inactive
